Shown are actives, neighbours in structure and some others; about 18% of the full set was active somewhere.
IL1B secr inh: inhibitors of inflammasome signaling (IL-1 beta secretion); THP-1 LPS/ATP IL-1B secretion, AlphaLISA, 16 h; hits give low values; activity change, % at 57.5 µM; 4.7% of 360,000 active; in the data active means activity change below about -50%; inconclusive means mostly about -30% to -49%
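THP-1 cells pretreated 1 hr with compounds (up to 57.5 uM final), then stimulated with LPS (250 ng/mL final) plus ATP (1.25 mM final); secreted IL-1B measured by AlphaLISA after 16 hr, decreased signal indicating inhibition.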
TDP1 cell noCPT: qHTS for Inhibitors of human tyrosyl-DNA phosphodiesterase 1 (TDP1): qHTS in cells in absence of CPT; AID 686978, 2013; DT40 Tdp1-/- hTDP1 cells, no CPT, ATP luminescence, 48 h; 15% of 420,000 active; Potency, µM (series often up to 46.2 µM), for the others: at the highest dose activity change, negative = growth inhibition, most hits filed as inhibitors; further: potency means the concentration at half of the fitted maximal effect; nearly all actives have a fitted effect of over 55% in size
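A cellular qHTS used chicken DT40 cells lacking endogenous Tdp1 but carrying stably transfected human TDP1. Compounds were applied without camptothecin, and cell growth kinetics were judged by ATP-dependent luminescence after ≥48 hr.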
TDP1 cell CPT: DT40-hTDP1 cell growth loss with CPT; 12% of 420,000 active; Potency, µM (top dose mostly 46.2 µM), inactives show at the top dose activity change, negative = growth inhibition, usual class: inhibitors; chicken DT40 Tdp1-/-;hTDP1 cells + 20 nM CPT, ATP luminescence, 48 h; AID 686979; further: potency means the concentration at half of the fitted maximal effect; nearly all actives have a fitted effect of over 55% in size
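Cell growth measured by CellTiter-Glo luminescence after a minimum 48 h, 37 C compound exposure with 20 nM CPT in Tdp1-knockout DT40 cells stably expressing hTDP1, seeded 400/well; qHTS titration format.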
RORg inh: blocks mouse ROR gamma transcriptional activity. Drosophila S2 Gal4-RORgamma UAS-luciferase reporter, 20 h. P51450. Potency, µM (doses to about 53.6 µM), without a hit: top-dose activity change, negative = inhibition, actives largely listed as inhibitors. 5.4% of 310,000 active; further: potency means the concentration at half of the fitted maximal effect; nearly all actives have a fitted effect of over 60% in size
Target sequence (P51450 whole entry, looked up, the tested form may be a part): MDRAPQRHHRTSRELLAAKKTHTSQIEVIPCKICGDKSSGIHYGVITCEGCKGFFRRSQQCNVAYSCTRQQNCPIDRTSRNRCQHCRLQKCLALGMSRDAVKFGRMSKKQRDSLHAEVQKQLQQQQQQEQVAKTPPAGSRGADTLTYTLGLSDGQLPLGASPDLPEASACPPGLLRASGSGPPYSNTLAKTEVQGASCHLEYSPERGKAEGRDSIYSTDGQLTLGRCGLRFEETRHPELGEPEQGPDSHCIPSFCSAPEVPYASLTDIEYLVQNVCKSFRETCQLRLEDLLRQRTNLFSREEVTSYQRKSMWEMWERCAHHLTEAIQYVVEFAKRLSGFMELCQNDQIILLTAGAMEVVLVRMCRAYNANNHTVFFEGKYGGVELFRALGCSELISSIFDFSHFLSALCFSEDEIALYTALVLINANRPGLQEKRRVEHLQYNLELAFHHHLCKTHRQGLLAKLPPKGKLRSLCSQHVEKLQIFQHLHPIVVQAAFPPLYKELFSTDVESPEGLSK
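Compounds are pin-transferred onto Drosophila Schneider cells expressing a copper-inducible Gal4–ROR gamma transactivation domain fusion. After 1 hr, copper sulfate is added to 700 uM final; luciferase is read 20 hr later.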
Gal4-VP16 FLuc: counter-screen for ROR gamma inhibitors: Gal4-VP16 reporter; Potency, µM (series often up to 53.6 µM), without a hit: top-dose activity, negative = inhibition, actives largely listed as inhibitors; 3.5% of 310,000 active; Drosophila S2 Gal4-VP16 UAS-luciferase, luminescence, 20 h;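 further: Gal4-VP16 expression switched on by copper sulfate through the metallothionein promoter; potency means the concentration at half of the fitted maximal effect; nearly all actives have a fitted effect of over 50% in size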
LDHA block: LDHA (human) enzyme inhibition. purified LDHA, NADH/diaphorase-resazurin fluorescence; hits give low values. activity change, % (values are at about 110 or 230 µM). P00338. 0.15% of 480,000 active; in the data active means activity change below about -30%; inconclusive means mostly about -25% to -30%;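 further: plate controls were DMSO wells for no effect and wells without enzyme for full effect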
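Human LDH5 (2 nM) was incubated with 0.06 mM NADH and 0.2 mM pyruvate for 5 min at room temperature in Tris pH 7.4. Remaining NADH was coupled through diaphorase/resazurin, and resorufin fluorescence was read at 0 and 20 min.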
The depositor's hits bear a star; [ ] = dose if it differs, or a comment. Unless noted, the call rests on the fitted dose curve; in most records, active means well fitted curve in the direction sought with a large enough effect; inconclusive means small, poorly fitted or top-dose-only effect, or another doubt; inactive means no such curve, though single readings can be large; an effect the other way counts as inactive or inconclusive. Unless noted, on the % scale 0 is the no-effect control and ±100 the full control effect.

COc1ccc2c(c1)cc(C(=O)NC(C)c1ccccc1)n2C (configuration not stated) was read as LDHA block 0.9.
`CCc1ccccc1N(C)S(=O)(=O)c1cc(-c2cc(C)no2)ccc1OC` gave IL1B secr inh 22.1, TDP1 cell noCPT inconclusive, TDP1 cell CPT 13µM*, RORg inh -1.0%, Gal4-VP16 FLuc -9.1% and LDHA block -13.5.
Screening CCc1nc2ccc(C(=O)Nc3cccc(OC)c3)cn2c1N(C)CCCc1ccccc1 returned IL1B secr inh -50.8*, TDP1 cell noCPT inconclusive, TDP1 cell CPT inconclusive and LDHA block -4.8.
Screening CCC(=O)N1c2ccccc2C(N(C(=O)CC)c2ccccc2)CC1C (configuration not stated) returned IL1B secr inh 110.0, TDP1 cell noCPT 9.2µM*, TDP1 cell CPT inconclusive, RORg inh -43.0%, Gal4-VP16 FLuc 4.9% and LDHA block -4.5.
O=C(NCc1ccccc1)c1ccc2nnsc2c1 was read as IL1B secr inh 4.2, TDP1 cell noCPT -14.8%, TDP1 cell CPT -16.4%, RORg inh 21.1%, Gal4-VP16 FLuc 2.5% and LDHA block 2.7.
`Cc1cc(C)c2nc(C)cc(N/N=C/c3ccc(O)cc3)c2c1` gave IL1B secr inh -98.3*, TDP1 cell noCPT 3.26µM*, TDP1 cell CPT 3.26µM*, RORg inh inconclusive, Gal4-VP16 FLuc 4.47µM* and LDHA block -2.6.
Screening CN(C)c1ccc(-c2nc(Nc3ccncc3)c3ccccc3n2)cc1 returned TDP1 cell noCPT 5.8µM*, TDP1 cell CPT 9.2µM*, RORg inh inconclusive and Gal4-VP16 FLuc 15.8µM*.
CCN(CC)S(=O)(=O)c1ccc(N/N=C/c2ccc(OC)c(OC)c2OC)nc1 was read as IL1B secr inh 5.1, TDP1 cell noCPT 18.4µM*, TDP1 cell CPT inconclusive, RORg inh -7.9%, Gal4-VP16 FLuc -9.9% and LDHA block -2.5.
`Cc1ccc(-c2nnc(C(C)Sc3nc4ccccc4c(=O)n3CCCO)o2)cc1` (configuration not stated) gave LDHA block -0.8.
Screening CCOC(=O)c1cc(-c2ccc(OC)cc2)n(CCC(=O)NC2CCC(C)CC2)c1C (configuration not stated) returned TDP1 cell noCPT 23.1µM*, TDP1 cell CPT 16.4µM* and LDHA block 4.5.
Screening COc1cccc(NC(=O)CCc2nnc3ccc(N4CCN(c5cccc(OC)c5)CC4)nn23)c1 returned IL1B secr inh 33.3, TDP1 cell noCPT inconclusive, TDP1 cell CPT inconclusive, RORg inh 7.9%, Gal4-VP16 FLuc 7.2% and LDHA block -0.1.
CC(C)(C)C(=O)Oc1cccc(Nc2ncnc3ccccc23)c1 was read as IL1B secr inh 12.9, TDP1 cell noCPT -25.1%, TDP1 cell CPT inconclusive and LDHA block 2.4.
Screening C=CCOC(=O)C(C#N)c1nc2ccccc2nc1N1CCC(C(=O)OCC)CC1 (configuration not stated) returned IL1B secr inh -17.3, TDP1 cell noCPT 18.4µM*, TDP1 cell CPT inconclusive, RORg inh -13.0%[0.365 µM] and LDHA block -5.2.
Screening COc1ccc(Nc2c(-c3ccc(OC)cc3)nc3cnccn23)cc1 returned IL1B secr inh 94.8, TDP1 cell noCPT inconclusive, TDP1 cell CPT inconclusive, RORg inh 16.3%, Gal4-VP16 FLuc -16.9% and LDHA block -1.2.
`CCn1c(O)c(/C=N/N=C/c2ccccc2)c2ccc(C3=NNC(=O)CC3)cc21` gave IL1B secr inh inconclusive, TDP1 cell noCPT 18.4µM*, TDP1 cell CPT inconclusive, RORg inh 21.9%, Gal4-VP16 FLuc -5.3% and LDHA block 0.9.
For CCOC(=O)N1CCN(C(=O)c2ccc(N(C)S(=O)(=O)c3ccc(C)cc3)cc2)CC1 the results were IL1B secr inh 0.0, TDP1 cell noCPT inconclusive, TDP1 cell CPT inconclusive, RORg inh inconclusive, Gal4-VP16 FLuc -14.1% and LDHA block -6.6.
Screening Cc1nc(-n2nc(C)c(Cl)c2C)sc1C(=O)N1CCCCC1C (configuration not stated) returned LDHA block -14.3.
Cc1ccc2nc(N(CCCN(C)C)C(=O)c3ccc(S(=O)(=O)N4CCCCCC4)cc3)sc2c1 was read as TDP1 cell noCPT inconclusive, TDP1 cell CPT inconclusive, RORg inh 11.2µM*, Gal4-VP16 FLuc inconclusive and LDHA block 2.3.
O=C1c2cc(F)ccc2-n2c1nc1ccccc1c2=O was read as IL1B secr inh 25.0, TDP1 cell noCPT 0.366µM*, TDP1 cell CPT 0.206µM*, RORg inh 1.0%, Gal4-VP16 FLuc 0.4% and LDHA block 25.5.
CC(CNC(=O)NCc1cccs1)N1CCOCC1 (configuration not stated) was read as LDHA block -6.7.
Screening O=S(=O)(NCC1(c2ccccc2)CC1)c1cc(F)ccc1F returned LDHA block -2.7.
CCCOc1ccc(C(=O)Nc2nc(-c3ccc(OC)cc3)c(C)s2)cc1OC was read as LDHA block 11.1.
For CCOc1ccccc1CNC(=O)C1CCN(C(=O)N2CC(CC)Oc3ccccc32)CC1 (configuration not stated) the results were LDHA block -6.7.
CCc1nc2ccc(C(=O)Nc3ccc(OC)c(OC)c3)cn2c1N(C)Cc1cccs1 was read as IL1B secr inh -17.6, TDP1 cell noCPT inconclusive, TDP1 cell CPT inconclusive and LDHA block 3.0.
For CCOc1ccc(CNC(=O)c2ccc3c(Cl)c4c(nc3c2)CCCC4)cc1 the results were TDP1 cell noCPT -67.9%, TDP1 cell CPT 20.6µM* and LDHA block -10.5.
`CCn1cc(C(=O)O)c(=O)c2cc(F)c(N3CCN(C(=S)NC(=O)c4ccccc4F)CC3)cc21` gave IL1B secr inh -11.8, TDP1 cell noCPT 14.6µM*, TDP1 cell CPT -20.1%, RORg inh -3.8%, Gal4-VP16 FLuc 4.0% and LDHA block 8.9.
Screening O=C(CC1(O)C(=O)N(C/C=C/c2ccccc2)c2ccccc21)c1ccccc1 (configuration not stated) returned LDHA block 5.0.
CCNC(=S)N/N=C/c1ccco1 was read as IL1B secr inh 12.2, TDP1 cell noCPT 3.7%, TDP1 cell CPT 0.6%, RORg inh 2.24µM*, Gal4-VP16 FLuc 3.16µM* and LDHA block -3.2.
Cc1ccc2[nH]c(C)c(CC(=O)NC(C)c3ccc(C)o3)c2c1 (configuration not stated) was read as LDHA block -0.6.
N#Cc1ccc(Cc2cnc(NC(=O)c3ccc(Cl)o3)s2)c(C(F)(F)F)c1 was read as LDHA block -2.6.

High-throughput results as filed in PubChem.
